Results filed as inconclusive are left out. Where a call stands in place of a potency, no number is given. Active and inactive are the calls of the source. Calls come from the whole dose curve; as a rule, active = well fitted inhibition curve with a large enough effect; inconclusive = small, poorly fitted or top-dose-only effect; inactive = flat fitted curve, though single readings scatter.

In the first experiment the target is Phospholipid hydroperoxide glutathione peroxidase GPX4 (Homo sapiens) (UniProt P36969). The experiment can be described thus: Primary qHTS Assay for Inhibitors of Recombinant Selenoprotein Glutathione Peroxidase 4 (GPX4) (AID 1845192). Note: nearly all actives have a fitted effect of over 65% in size. The conditions noted are these: recombinant GPX4, GR-coupled NADPH fluorescence, 15 min; series mostly up to 50 µM. In outline: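 qHTS, GR-coupled: GPX4 200 nM + cpd 30 min RT → GSH 1 mM, NADPH 0.5 mM, GR 100 nM → CHP 0.5 mM start; fluor 340/450 at t0 and t15 min; no-enzyme wells as control.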
Chain of Phospholipid hydroperoxide glutathione peroxidase GPX4 (Homo sapiens) (P36969 whole entry, looked up): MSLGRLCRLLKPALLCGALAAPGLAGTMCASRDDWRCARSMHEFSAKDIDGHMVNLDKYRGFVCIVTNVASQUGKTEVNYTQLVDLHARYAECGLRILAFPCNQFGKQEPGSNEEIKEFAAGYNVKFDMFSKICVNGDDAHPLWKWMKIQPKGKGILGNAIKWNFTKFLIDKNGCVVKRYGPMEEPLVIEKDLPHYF
On the technique in general: qHTS replaces the single test concentration by a dilution series.
With `CC(=O)O[C@@](C)(C(=O)/C=C/C(C)(C)O)[C@H]1[C@H](O)C[C@@]2(C)[C@@H]3CC=C4[C@@H](C=C(O)C(=O)C4(C)C)[C@]3(C)C(=O)C[C@]12C`, the Potency result is “inactive”.

Turning to `COc1cc2c(cc1O)CC[C@H]1[C@@H]2CC[C@]2(C)[C@H](O)CC[C@@H]12`, the Potency entry is “inactive”.

On to `COC(=O)C[C@H]1[C@]2(C)C3=C(C)[C@H](c4ccoc4)C[C@H]3O[C@@H]2[C@H](OC(C)=O)C2[C@](C)(C(=O)OC)C=CC(=O)[C@@]21C` (some centres not stated), for which the Potency result was “inactive”.

For another experiment, the target named is Luciferin 4-monooxygenase (Photinus pyralis) (UniProt P08659). The experiment is described as follows: Primary firefly luciferase (FLuc) qHTS assay for identification of artifact compounds. (AID 1845220). Note: nearly all actives have a fitted effect of over 60% in size. Note: potency is the fitted concentration of half-maximal effect. As to conditions: purified firefly luciferase, luminescence, 5 min; series mostly up to 54.1 µM. In outline: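 In this counter-screen for luciferase artifacts, test compounds met substrate (10 uM each luciferin and ATP) before 10 nM enzyme started the reaction. Light output was measured 5 min later.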
In the case of `CC/C=C/CC1=C(CCCCC(CCC(=O)O)OC(C)=O)CCC1=O` (configuration not stated), the Potency entry is “inactive”.

As for `Cc1cc2c(F)c(Oc3ncnn4cc(OCC(C)O)c(C)c34)ccc2[nH]1` (configuration not stated), the Potency result was “inactive”.

For the compound `COC1C(=O)CCC2(CO2)C1(O)C1(C)OC1CC=C(C)C` (configuration not stated), the Potency result is “inactive”.

With `C[C@@H]1CC[C@]2(C(=O)OC3OC(CO)C(O)C(O)C3O)CC[C@]3(C)C(=CCC4[C@@]5(C)CC[C@H](O)[C@](C)(C(=O)O)C5CC[C@]43C)C2[C@]1(C)O` (some centres not stated), the Potency entry was “inactive”.

Take `O=C(O)/C=C/c1ccc(O)c(O[C@@H]2O[C@H](CO)[C@@H](O)[C@H](O)[C@H]2O)c1`: the Potency result is “inactive”.

With `C=C1C(=O)OC2/C=C(\CO)CC/C=C(\C=O)CC(OC(=O)CC(C)C)C12` (configuration not stated), the Potency result is “inactive”.

Consider `CC(=O)OC[C@]12[C@H](OC(C)=O)C(=O)[C@@H]3[C@@H](OC(C)=O)[C@@]14O[C@@]3(C)COC(=O)c1cccnc1[C@@H](C)[C@H](C)C(=O)O[C@@H]([C@H](O)[C@@H]2OC(C)=O)[C@]4(C)O`, for which the Potency result was “inactive”.

Turning to `COc1c2c(c(C)c3c1C(=O)OC3)OC1(C)CC(O)C34OC(OC)(CC(OC(C)=O)C3(C)C1C2)OC4(C)C` (configuration not stated), the Potency result is “inactive”.

Regarding `CC1OC(OC2CCC3(C)C(CCC4(C)C3CC=C3C5CC(C)(C)CCC5(C(=O)OC5OC(CO)C(O)C(O)C5O)CCC34C(=O)O)C2(C)C)C(O)C(O)C1O` (configuration not stated), the Potency entry was “inactive”.

Turning to `O=C(c1cccc(Cl)c1F)N1CCN(Cc2cccc(Nc3nccs3)n2)CC1`, the Potency result was “inactive”.

`CN(C)c1ccc2c(c1)OC(N)=C(C#N)C2c1cccc(C(F)(F)F)c1` (configuration not stated): the Potency result is “inactive”.

As to `CC(C)S(=O)(=O)N[C@H]1CCOC[C@@H]1c1ccc(-c2ccc(C#N)s2)cc1`, the Potency entry was “inactive”.

For the compound `Cc1nc2ccc(Oc3ccc(F)cc3)cc2c(=O)n1C[C@H]1CCCN(C(C)C)C1`, the Potency result was “inactive”.

In the case of `COC(=O)C12C(=O)C(C)=C(O)C1(C)C(C)=CC1C3(CO)CCC(O)C(C)(C)C3CCC12C` (configuration not stated), the Potency result is “inactive”.

As for `CC[C@H](CO)Nc1nc(NCc2ccc(-c3ccccn3)cc2)c2ncn(C(C)C)c2n1`, the Potency result is “inactive”.

For `CC1OC(OC2C(O)C(OC3CCC4(C)C(CCC5(C)C4CC=C4C6CC(C)(COC7OC(CO)C(O)C(O)C7O)CC(O)C6(C)CCC45C)C3(C)C)OC(C(=O)O)C2O)C(O)C(O)C1OC1OCC(O)C(O)C1O` (configuration not stated), the activity change, negative = inhibition was 0.0325% [at 11.6 µM] (inactive).

On to `CCCN1CCN(c2ccc(C(=O)NC3(C(=O)NCC#N)CCCCC3)cc2)CC1`, for which the Potency entry is “inactive”.

Consider `CC(C)=CC/C=C(\C)[C@H]1CC[C@]2(C)[C@@H]1[C@H](O)C[C@@H]1[C@@]3(C)CC[C@H](O)C(C)(C)[C@@H]3[C@@H](O[C@@H]3O[C@H](CO)[C@@H](O)[C@H](O)[C@H]3O)C[C@]12C`, for which the Potency result was “inactive”.

Regarding `Cn1cc(S(=O)(=O)c2ccc(Cl)cc2)c2cccc(N3CCNCC3)c21`, the Potency entry was “inactive”.

Turning to `COC(=O)C1=CO[C@@H](O[C@@H]2O[C@H](CO[C@@H]3O[C@H](COC(=O)/C=C/c4cc(OC)c(O)c(OC)c4)[C@@H](O)[C@H](O)[C@H]3O)[C@@H](O)[C@H](O)[C@H]2O)[C@@H]2C(CO)=CC[C@H]12`, the Potency entry is “inactive”.

For `C/C=C1\[C@H](OC2OC(COC3OC(CO)C(O)C(O)C3O)C(O)C(O)C2O)OC=C(C(=O)OC)[C@H]1CC(=O)OCCc1ccc(O)cc1` (some centres not stated), the Potency entry is “inactive”.

In the case of `C=CC(=O)N1CCN(C(=O)CNc2cc(I)c(Cl)cc2O)CC1`, the Potency result was “inactive”.

`Cc1cc(OCc2nc(-c3ccccc3Cl)cs2)ccc1OCC(=O)O`: the Potency was 9.53 µM (active).

`CC[C@H](C)[C@H](NC(=O)[C@H]([C@@H](C)CC)N(C)C(C)=O)C(=O)N[C@H](C(=O)N[C@@H](CC(C)C)C(=O)[C@@]1(C)CO1)[C@@H](C)O`: the Potency result is “inactive”.

As for `C=CC1C(OC2OC(CO)C(O)C(O)C2O)OC=C(C(=O)OC)C1CC1CC(=O)CC(CCc2ccc(O)cc2)O1` (configuration not stated), the Potency result is “inactive”.

For the compound `CC(=O)OC1C(O)CC2(C)C(CCC(C)C23Cc2c(O)cc(CO)c(C=O)c2O3)C1(C)C` (configuration not stated), the Potency entry is “inactive”.

For `O=C(C(c1ccccc1)c1ccccc1)N1CCN(CC(O)COc2cccc3ncccc23)CC1` (configuration not stated), the Potency result is “inactive”.

Consider `C=C1C(=O)OC2C1CCC(=C)C1CC(OC(C)=O)C(=C)C12` (configuration not stated), for which the Potency result is “inactive”.

Consider `COC(=O)N1CCC(n2ncc3c(N4CCOCC4)nc(-c4ccc(NC(=O)Nc5ccc(CO)cc5)cc4)nc32)CC1`, for which the Potency result was “inactive”.

For `CCC(O)C(C)C1CCC(C(C)C(=O)O)O1` (configuration not stated), the Potency result is “inactive”.

For `CC(=O)OC1/C(C)=C/C(=O)C(OC(C)=O)C(C)(C)/C=C/C(C)C(=O)C2(OC(C)=O)CC(C)C(OC(=O)c3ccccc3)C12` (configuration not stated), the Potency entry was “inactive”.

As for `C=C(C(=O)O)C1CCC2(C)CCC(O)C(=C)C2C1` (configuration not stated), the Potency result is “inactive”.

As to `CC1CCC2(CO)C(C(=O)O)=CCCC2C1(C)CCc1ccoc1` (configuration not stated), the Potency entry was “inactive”.

In the case of `CNC(=O)c1ccccc1Nc1cc(Nc2ccc(N3CCOCC3)cc2OC)ncc1C(F)(F)F`, the Potency result is “inactive”.

With `COC1CC(O[C@H]2CC[C@@]3(C)C(CCC4C3[C@H](OC(C)=O)[C@@H](OC(=O)/C=C/c3ccccc3)[C@]3(C)C(C(C)=O)CC[C@]43O)C2)OC(C)C1OC1CC(OC)C(OC2CC(OC)C(OC3OC(C)C(OC4OC(CO)C(O)C(O)C4O)C(OC)C3O)C(C)O2)C(C)O1` (some centres not stated), the outcome is “inactive [at 11.6 µM]”.

`C[C@@H]1O[C@@H](O[C@@H]2CO[C@@H](O[C@H]3CC[C@@]4(C)C(CC[C@]5(C)C4CC=C4[C@@H]6CC(C)(C)CC[C@]6(C(=O)O[C@@H]6O[C@H](CO)[C@@H](O)[C@H](O)[C@H]6O)CC[C@]45C)[C@]3(C)CO)[C@H](O)[C@H]2O[C@@H]2O[C@H](CO)[C@@H](O)[C@H](O)[C@H]2O)[C@H](O)[C@H](O)[C@H]1O` (some centres not stated): the outcome is “inactive [at 11.6 µM]”.

With `CC(=O)O[C@@](C)(C(=O)/C=C/C(C)(C)O)[C@H]1[C@H](O)C[C@@]2(C)[C@@H]3CC=C4[C@@H](C=C(O)C(=O)C4(C)C)[C@]3(C)C(=O)C[C@]12C`, the Potency entry was “inactive”.

As for `COc1cc2c(cc1O)CC[C@H]1[C@@H]2CC[C@]2(C)[C@H](O)CC[C@@H]12`, the Potency result was “inactive”.

Turning to `COC(=O)C[C@H]1[C@]2(C)C3=C(C)[C@H](c4ccoc4)C[C@H]3O[C@@H]2[C@H](OC(C)=O)C2[C@](C)(C(=O)OC)C=CC(=O)[C@@]21C` (some centres not stated), the Potency result was “inactive”.

(Values after PubChem BioAssay (NCATS).)
